Source: PubChem
ELG1 repair inh: inhibitors of ELG1-dependent DNA repair in HEK293T cells | HEK293T ELG1-luciferase reporter, luminescence, 16 h; DNA damage induced by 5-fluorouridine | Potency, µM (doses to about 46.1 µM), for the others: top-dose activity change, negative = inhibition, usual class: inhibitors | 2.3% of 330,000 active; also: potency is read from the fitted curve at half-maximal effect; nearly all actives have a fitted effect of over 55% in size
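In this reporter screen, reduction of luminescence relative to DMSO vehicle indicated activity. Compounds and 5-fluorouridine were added together to 2,000 cells per well, incubated for 16 hr at 37 °C, then developed with ONE-Glo.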
IL-1B inflam inh: blocks inflammasome-driven IL-1 beta release. 4.7% of 360,000 active. THP-1 LPS/ATP IL-1B secretion, AlphaLISA, 16 h; active compounds read low. activity change, % at 57.5 µM; in the data active = activity change below about -50%; inconclusive = mostly about -30% to -49%
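THP-1 cells pretreated 1 hr with compounds (up to 57.5 uM final), then stimulated with LPS (250 ng/mL final) plus ATP (1.25 mM final); secreted IL-1B measured by AlphaLISA after 16 hr, decreased signal indicating inhibition.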
HT1080 IDH1KD tx: HT-1080 IDH1 knockdown cell toxicity (counter line) | Potency, µM (highest dose often 46.1 µM), without a hit: at the top dose activity, negative = toxicity, hits mostly cytotoxic | 2% of 360,000 active | HT-1080 IDH1 knockdown viability, ATP luminescence, 48 h;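 also: potency is read from the fitted curve at half-maximal effect; 0% = DMSO wells and -100% = cell-free medium wells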
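Knockdown cells (IDH1KD HT-1080) received compounds 2 h after plating at 750 cells/well and were kept 48 h at 37 °C in 5% FBS RPMI. A CellTiter-Glo luminescence read gave % activity for curve fitting.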
HT1080-NT tox: kills 2HG-producing HT-1080-NT fibrosarcoma cells; Potency, µM (titrated, usually from 46.1 µM), for inactives: at the top dose activity, negative = less viability, actives largely listed as cytotoxic; HT-1080-NT fibrosarcoma viability, CellTiter-Glo ATP luminescence, 48 h; AID 686970; 1.6% of 360,000 active;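 also: NT is the 2HG producing partner of a matched IDH1 knockdown line; potency is read from the fitted curve at half-maximal effect; 0% = DMSO-treated cells and -100% = media-only wells without cells; nearly all actives have a fitted effect of over 55% in size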
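750 cells/well, RPMI + 5% FBS; 2 h settle, compound pin-transfer, 48 h at 37 degrees C. CellTiter-Glo 10 min RT, luminescence. Normalized to DMSO and media-only wells.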
DT40 TDP1 no CPT: qHTS for Inhibitors of human tyrosyl-DNA phosphodiesterase 1 (TDP1): qHTS in cells in absence of CPT. 15% of 420,000 active. Potency, µM (top dose mostly 46.2 µM), inactives show top-dose activity change, negative = growth inhibition, most hits filed as inhibitors. DT40 Tdp1-/- hTDP1 cells, no CPT, ATP luminescence, 48 h; also: potency is read from the fitted curve at half-maximal effect; nearly all actives have a fitted effect of over 55% in size
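No-CPT arm: Tdp1-/-;hTDP1 DT40 cells (400/well) plus compounds, incubated ≥48 hr at 37 °C. Readout CellTiter-Glo luminescence.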
DT40 TDP1 CPT: DT40-hTDP1 cell growth loss with CPT. 12% of 420,000 active. chicken DT40 Tdp1-/-;hTDP1 cells + 20 nM CPT, ATP luminescence, 48 h. Potency, µM (series often up to 46.2 µM), inactives show at the top dose activity change, negative = growth inhibition, most hits filed as inhibitors; also: potency is read from the fitted curve at half-maximal effect; nearly all actives have a fitted effect of over 55% in size
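Chicken DT40 Tdp1-/- cells stably complemented with human TDP1 were seeded at 400 cells/well in medium containing 20 nM camptothecin, exposed to pin-transferred compounds, and grown at 37 °C for at least 48 hr. Viability was read as ATP luminescence.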
Starred values were filed as active, the others as inactive; ? = inconclusive; · = no result shown; [ ] = remark or other dose. Only some compounds are listed: those with a hit (about 19% of all), similar ones and a draw of the others. Unless noted, calls follow the shape of the dose curve; as a rule, active = well fitted curve in the direction sought with a large enough effect; inconclusive = small, poorly fitted or top-dose-only effect, or another doubt; inactive = no such curve, though single readings can be large; an effect the other way counts as inactive or inconclusive. Unless noted, % is scaled to controls: 0 for no effect and ±100 for the full control effect.

SMILES	ELG1 repair inh	IL-1B inflam inh	HT1080 IDH1KD tx	HT1080-NT tox	DT40 TDP1 no CPT	DT40 TDP1 CPT
Cc1ccc(C)n1-c1ccc(C(=O)/C=C/N(C)C)cc1	?	-87*	?	?	?	?
COc1ccc(NCc2nc3ccccc3n2CCOc2ccc(C)cc2)cc1	?	-95*	?	18µM*	16µM*	16µM*
CC(C)CC(=O)Nc1c(C(=O)N2CCN(c3ccccc3F)CC2)oc2ccccc12	·	·	·	·	10µM*	13µM*
COc1nn(CC(=O)N2N=C(C)CC2(O)C(F)(F)F)cc1[N+](=O)[O-] (configuration not stated)	11%	9	5%	1%	-4%	-20%
CCc1nn(CCCC(=O)N2CCN(c3cccc(C)c3C)CC2)c(=O)c2cc3occc3n12	?	11	-14%	-29%	?	?
O=C(CCNS(=O)(=O)c1ccc(Cl)cc1)NCc1cccs1	-16%	-14	3%	0%	-25%	?
CC(=O)N1N=C2/C(=C/c3ccccc3)CCCC2C1c1ccccc1 (configuration not stated)	?	-5	?	?	?	?
C/C(=N\NC(=O)c1ccc(-c2ccccc2)cc1)C1C(=O)c2ccccc2C1=O	?	127	-7%	-15%	21µM*	21µM*
C[C@@H]1CN([C@@H](C)CO)S(=O)(=O)c2ccc(Br)cc2O[C@H]1CN(C)C(=O)c1ccc2c(c1)OCO2	·	-28	10%	8%	23µM*	23µM*
O=C1NC(=O)C2(CCCC2c2ccccc2)N1 (configuration not stated)	·	-1	3%	-2%	-11%	-3%
O=C(NCc1ccccc1)C1c2ccccc2OCC(=O)N1CC(F)(F)F (configuration not stated)	·	-10	19%	21%	-16%	5%
O=C(O)c1ccc(S(=O)(=O)c2ccc([N+](=O)[O-])cc2[N+](=O)[O-])cc1	-6%	16	-7%	-4%	?	21µM*
COc1ccc(C(=O)N/C(N)=N/c2nc3ccccc3o2)cc1	?	7	?	?	-26%	-25%
COc1cccc(OC)c1OCCN1CCN(C(c2ccccc2)c2ccccc2)CC1	-24%	-53*	-29%	-24%	?	?
COc1cccc(NC(=O)CN(C)C(=O)c2cc(-c3ccc(C)o3)nc3ccccc23)c1	6.5µM*	-1	-14%	-23%	21µM*	?
O=C(Nc1cccc(NC(=O)c2ccccc2Cl)c1)c1ccc(F)cc1	-20%	-12	-2%	-1%	?	?
Cc1cc(C(=O)CSc2ncccn2)c(C)n1Cc1ccco1	?	6	6%	13%	-17%	-1%
CN(C(=O)Cn1cc([N+](=O)[O-])ccc1=O)C1CCCCC1	16%	-5	8%	0%	-11%	-10%
CC[C@]12C(=O)N(C)C[C@H]([C@@H]3C(=O)N(C)C(=O)[C@@H]31)N2C(=O)c1ccc(Cl)cc1	·	0	0%	3%	-17%	8%
COc1ccc(-c2cc(C(=O)Oc3ccc([N+](=O)[O-])cc3)c3ccccc3n2)cc1	?	6	-16%	-4%	?	?
CC1(C)OC(=O)C2=C(C[C@@H](C3CCCCC3)O[C@H]2c2ccccc2)O1	·	42	?	?	16µM*	?
Fc1ccc2nc(Nc3nc4cc5c(cc4s3)OCO5)sc2c1	?	9	?	?	?	?
COc1cc2[nH]c(=O)n(CCCC(=O)N3CC=C(c4ccccc4)CC3)c(=O)c2cc1OC	?	?	0%	2%	21µM*	?
Cc1cccc(-c2nnc(SCc3cc(=O)c4cccc(Cl)c4[nH]3)n2C)c1	·	·	·	·	16µM*	23µM*
CC(C)Cc1nnc(NC(=O)CCS(=O)(=O)c2ccc(Cl)cc2)s1	3%	13	4%	-2%	?	21µM*
SMILES	ELG1 repair inh	IL-1B inflam inh	HT1080 IDH1KD tx	HT1080-NT tox	DT40 TDP1 no CPT	DT40 TDP1 CPT
NC(=O)CSc1nc2ccc([N+](=O)[O-])cc2[nH]1	-3%	31	-2%	-20%	22%	15%
CCOc1cc(C(=O)NCCc2csc3nc(-c4ccccc4F)nn23)cc(OCC)c1OCC	·	·	·	·	?	23µM*
Cc1cccc(-n2c(SCC(=O)N3CCCC3)nc3n[nH]c(C)c3c2=N)c1	-15%	-28	-21%	-17%[9.24 µM]	?	?
S=c1[nH]c2ccccc2n1CCOc1ccccc1	19%	43	6%	1%	0%	-2%
CC1(C)CC(=O)c2cnc(N3CCc4ccccc43)nc2C1	?	·	-3%	1%	26µM*	?
Cc1c(C(=O)Nc2cccc(C(F)(F)F)c2)sc2nc[nH]c(=O)c12	·	·	·	·	21µM*	16µM*
COc1ccc2c(c1)C=C(C(=O)NCc1ccc(Cl)cc1)CO2	-13%	?	0%	-1%	-15%	?
CCN1CCN(C(=O)c2ccc3c(Cl)c4c(nc3c2)CCCC4)CC1	6%	-78*	-10%	-21%	?	?
CCC(c1nnnn1C(C)(C)CC)N(CCCO)Cc1cc2cccc(C)c2[nH]c1=O (configuration not stated)	5%	-15	-9%	0%	-22%	-16%
CN(C)CCCN=c1cc(-c2ccccc2)oc2ccc(Cl)cc12	?	-50*	-11%	0%	?	10µM*
CCOC(=O)N1CCN(C(=O)CCCn2c(=S)[nH]c3ccc(Br)cc3c2=O)CC1	23µM*	8	5%	-2%	-22%	?
O=C(Nc1ccc(Cc2ccncc2)cc1)c1ccc(S(=O)(=O)N2CCOCC2)cc1	13µM*	-19	?	-5%	18µM*	?
Cc1cc(C)c(NC(=O)CCN2CCCCC2)c(C)c1	·	·	·	·	1%	2%
Cc1cccn2c(=O)c3cc(C(=O)NCc4ccco4)c(=N)n(C4CCCCC4)c3nc12	?	-98*	?	?	?	?
